# Of roughly 7,900 targets only a part is listed; those with a hit were picked by preference. About 0.6% of all pairs of compound and target were hits.
# Assays:
# Assay in all cases: log2 fold change, soluble protein after heating vs DMSO (PISA); higher = thermal stabilisation; K562 cells, 10 uM, 30 min; active = over 0.2 and 3.5 SD of the protein, either way, in both replicates (recomputed)
# [1] = compound: C1=CC=C(C=C1)[C@H](COC2=CC3=C(C=C2)NC(=O)N3)NC(=O)C4=CC=CN(C4=O)CC5=CC(=C(C=C5)F)F
# How it was run: (§1)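 K562 cells (2×10^6 cells/mL) were treated with 10 μM compound for 30 min, and aliquots were heated for 3 min over 48°C-58°C. Pooled aliquots were extracted in PBS with 0.5% NP-40 at 4°C, and the supernatant after 21,000xg for 90 min was measured by TMTpro 16plex LC-MS/MS with channel sums equalised. Reported thermal stability, relative to control samples and from duplicates, is a log2 fold change.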
# [2] = compound: CC1=C(SC2=C1C(=N[C@H](C3=NN=C(N32)C)CC(=O)N)C4=CC=C(C=C4)Cl)C
# How it was run: as §1
# [3] = compound: CC1=C2C(=CC=C1)N=C(N(C2=O)C3=CC=CC=C3C)CN4C=NC5=C(N=CN=C54)N
# How it was run: as §1
# [4] = compound: Cc1sc2c(c1C)C(c1ccc(Cl)cc1)=N[C@@H](CC(=O)OC(C)(C)C)c1nnc(C)n1-2
# How it was run: as §1
# [5] = compound: c1ccc([C@@H]2C[C@H]2NC2CCNCC2)cc1
# How it was run: as §1
# UniProt P98196, sequence (P98196 whole entry, looked up): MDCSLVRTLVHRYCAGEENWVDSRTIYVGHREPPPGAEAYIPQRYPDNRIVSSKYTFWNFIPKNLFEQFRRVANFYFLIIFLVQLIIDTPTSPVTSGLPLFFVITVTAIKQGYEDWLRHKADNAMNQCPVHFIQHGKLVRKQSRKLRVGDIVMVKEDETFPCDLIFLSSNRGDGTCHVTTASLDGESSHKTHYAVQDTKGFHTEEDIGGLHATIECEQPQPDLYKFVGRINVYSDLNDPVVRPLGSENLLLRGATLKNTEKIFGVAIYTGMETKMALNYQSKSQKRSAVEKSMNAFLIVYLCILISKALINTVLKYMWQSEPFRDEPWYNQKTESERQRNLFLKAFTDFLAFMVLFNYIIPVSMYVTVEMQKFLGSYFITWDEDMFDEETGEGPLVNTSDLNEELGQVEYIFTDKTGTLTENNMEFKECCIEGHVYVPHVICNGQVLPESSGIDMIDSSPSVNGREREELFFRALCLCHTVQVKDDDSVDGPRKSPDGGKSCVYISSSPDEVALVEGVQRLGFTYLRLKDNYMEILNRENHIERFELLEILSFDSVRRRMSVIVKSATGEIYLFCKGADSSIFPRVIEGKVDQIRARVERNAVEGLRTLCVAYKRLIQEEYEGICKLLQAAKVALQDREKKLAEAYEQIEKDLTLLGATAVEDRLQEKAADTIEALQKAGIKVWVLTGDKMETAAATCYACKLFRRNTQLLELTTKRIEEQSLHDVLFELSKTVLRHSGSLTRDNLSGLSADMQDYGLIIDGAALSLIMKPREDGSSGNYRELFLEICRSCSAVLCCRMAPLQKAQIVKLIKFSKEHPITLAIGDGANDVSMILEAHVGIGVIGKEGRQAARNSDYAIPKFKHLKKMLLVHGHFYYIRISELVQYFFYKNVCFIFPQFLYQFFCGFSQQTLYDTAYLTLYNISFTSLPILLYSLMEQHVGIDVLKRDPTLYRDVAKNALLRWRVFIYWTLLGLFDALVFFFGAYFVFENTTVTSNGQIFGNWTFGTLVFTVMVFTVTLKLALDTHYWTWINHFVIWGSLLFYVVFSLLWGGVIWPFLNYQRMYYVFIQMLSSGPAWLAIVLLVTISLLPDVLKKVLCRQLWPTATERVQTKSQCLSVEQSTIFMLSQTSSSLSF
# UniProt Q9Y3D8, sequence (Q9Y3D8 whole entry, looked up): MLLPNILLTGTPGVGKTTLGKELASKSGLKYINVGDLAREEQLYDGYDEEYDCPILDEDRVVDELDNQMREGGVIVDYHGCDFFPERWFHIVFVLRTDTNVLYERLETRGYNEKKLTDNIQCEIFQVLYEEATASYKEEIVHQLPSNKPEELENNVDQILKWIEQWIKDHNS
# UniProt Q92560, sequence (Q92560 whole entry, looked up): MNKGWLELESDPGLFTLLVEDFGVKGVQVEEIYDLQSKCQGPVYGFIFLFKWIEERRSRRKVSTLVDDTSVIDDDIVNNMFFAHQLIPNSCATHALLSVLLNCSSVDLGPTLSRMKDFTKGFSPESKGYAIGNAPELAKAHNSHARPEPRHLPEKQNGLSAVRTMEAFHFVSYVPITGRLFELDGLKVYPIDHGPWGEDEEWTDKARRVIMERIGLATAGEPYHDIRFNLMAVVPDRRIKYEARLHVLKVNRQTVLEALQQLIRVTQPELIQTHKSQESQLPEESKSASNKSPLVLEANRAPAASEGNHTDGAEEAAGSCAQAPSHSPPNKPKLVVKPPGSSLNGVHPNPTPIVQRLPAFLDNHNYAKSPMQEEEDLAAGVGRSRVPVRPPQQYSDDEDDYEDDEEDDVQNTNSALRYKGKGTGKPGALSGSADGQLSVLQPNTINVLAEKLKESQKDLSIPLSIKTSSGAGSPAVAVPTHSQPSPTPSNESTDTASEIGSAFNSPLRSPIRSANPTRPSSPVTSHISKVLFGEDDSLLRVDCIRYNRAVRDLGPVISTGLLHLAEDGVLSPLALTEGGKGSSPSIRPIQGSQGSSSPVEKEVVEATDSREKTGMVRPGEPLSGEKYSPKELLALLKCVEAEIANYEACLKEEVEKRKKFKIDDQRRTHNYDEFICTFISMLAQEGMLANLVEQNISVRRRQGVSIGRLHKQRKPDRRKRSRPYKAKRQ
# UniProt P54709, sequence (P54709 whole entry, looked up): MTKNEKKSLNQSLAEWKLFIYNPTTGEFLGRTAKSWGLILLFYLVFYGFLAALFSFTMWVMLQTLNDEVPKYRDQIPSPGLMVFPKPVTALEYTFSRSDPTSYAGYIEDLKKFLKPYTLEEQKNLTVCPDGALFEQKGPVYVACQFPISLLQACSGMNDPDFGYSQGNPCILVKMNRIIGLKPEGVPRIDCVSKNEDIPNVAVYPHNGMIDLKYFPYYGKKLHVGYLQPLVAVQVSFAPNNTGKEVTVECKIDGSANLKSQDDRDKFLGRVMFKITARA
# UniProt O95782, sequence (O95782 whole entry, looked up): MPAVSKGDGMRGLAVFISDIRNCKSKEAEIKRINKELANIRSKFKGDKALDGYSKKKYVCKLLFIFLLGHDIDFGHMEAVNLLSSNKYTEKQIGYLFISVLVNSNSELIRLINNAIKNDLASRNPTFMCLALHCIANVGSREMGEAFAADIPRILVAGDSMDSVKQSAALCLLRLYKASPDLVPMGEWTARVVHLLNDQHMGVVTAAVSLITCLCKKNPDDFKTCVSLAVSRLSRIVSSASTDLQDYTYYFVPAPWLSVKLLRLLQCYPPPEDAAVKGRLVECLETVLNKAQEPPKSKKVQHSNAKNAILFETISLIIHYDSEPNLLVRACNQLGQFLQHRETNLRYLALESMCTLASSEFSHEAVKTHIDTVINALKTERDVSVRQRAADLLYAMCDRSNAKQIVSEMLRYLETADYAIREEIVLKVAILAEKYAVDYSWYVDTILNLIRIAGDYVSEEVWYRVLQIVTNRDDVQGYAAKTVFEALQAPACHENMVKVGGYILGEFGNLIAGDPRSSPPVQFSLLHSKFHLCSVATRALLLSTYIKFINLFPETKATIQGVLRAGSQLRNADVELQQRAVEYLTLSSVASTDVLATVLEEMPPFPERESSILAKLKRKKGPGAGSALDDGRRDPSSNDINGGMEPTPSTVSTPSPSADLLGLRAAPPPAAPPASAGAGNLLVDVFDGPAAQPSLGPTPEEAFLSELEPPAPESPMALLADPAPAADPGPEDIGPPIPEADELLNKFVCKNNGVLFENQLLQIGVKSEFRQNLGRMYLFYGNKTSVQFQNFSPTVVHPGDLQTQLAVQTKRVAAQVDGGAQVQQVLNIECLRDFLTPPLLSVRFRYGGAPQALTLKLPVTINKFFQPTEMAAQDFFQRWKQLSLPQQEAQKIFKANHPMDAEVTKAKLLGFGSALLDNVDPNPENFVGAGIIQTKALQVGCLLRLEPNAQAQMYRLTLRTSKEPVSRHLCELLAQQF
# UniProt Q9Y6H3, sequence (Q9Y6H3 whole entry, looked up): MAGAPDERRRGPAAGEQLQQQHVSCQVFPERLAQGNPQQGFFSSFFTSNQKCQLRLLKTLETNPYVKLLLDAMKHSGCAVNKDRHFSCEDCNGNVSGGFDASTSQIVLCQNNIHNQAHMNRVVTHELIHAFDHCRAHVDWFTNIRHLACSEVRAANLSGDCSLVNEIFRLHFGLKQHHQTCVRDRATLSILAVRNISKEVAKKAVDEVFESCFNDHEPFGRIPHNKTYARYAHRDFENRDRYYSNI
# UniProt Q9UQB8, sequence (Q9UQB8 whole entry, looked up): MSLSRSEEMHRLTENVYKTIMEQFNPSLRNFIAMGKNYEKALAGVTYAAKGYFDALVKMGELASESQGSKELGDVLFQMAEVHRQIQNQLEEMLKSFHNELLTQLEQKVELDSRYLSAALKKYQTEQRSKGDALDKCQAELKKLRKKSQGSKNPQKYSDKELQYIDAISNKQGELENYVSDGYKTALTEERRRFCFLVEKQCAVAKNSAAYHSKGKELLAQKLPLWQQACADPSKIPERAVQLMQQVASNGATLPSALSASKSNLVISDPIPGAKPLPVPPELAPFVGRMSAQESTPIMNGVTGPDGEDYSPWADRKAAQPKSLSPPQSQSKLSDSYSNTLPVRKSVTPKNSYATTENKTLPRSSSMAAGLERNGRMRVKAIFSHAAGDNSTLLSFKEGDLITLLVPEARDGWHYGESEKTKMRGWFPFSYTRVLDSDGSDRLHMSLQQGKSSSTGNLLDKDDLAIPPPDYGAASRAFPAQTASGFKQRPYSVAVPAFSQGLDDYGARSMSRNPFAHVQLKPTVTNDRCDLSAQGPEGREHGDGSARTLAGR
# UniProt Q8N2F6, sequence (Q8N2F6 whole entry, looked up): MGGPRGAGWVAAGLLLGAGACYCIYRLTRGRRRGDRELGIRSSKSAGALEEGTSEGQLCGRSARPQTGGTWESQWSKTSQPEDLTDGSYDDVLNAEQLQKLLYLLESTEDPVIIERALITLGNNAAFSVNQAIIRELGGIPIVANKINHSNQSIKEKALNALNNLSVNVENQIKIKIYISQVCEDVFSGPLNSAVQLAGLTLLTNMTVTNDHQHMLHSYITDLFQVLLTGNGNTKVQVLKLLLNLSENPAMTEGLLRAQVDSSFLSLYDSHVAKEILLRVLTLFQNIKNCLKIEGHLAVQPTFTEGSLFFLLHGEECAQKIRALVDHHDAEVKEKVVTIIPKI
# UniProt Q96CW1, sequence (Q96CW1 whole entry, looked up): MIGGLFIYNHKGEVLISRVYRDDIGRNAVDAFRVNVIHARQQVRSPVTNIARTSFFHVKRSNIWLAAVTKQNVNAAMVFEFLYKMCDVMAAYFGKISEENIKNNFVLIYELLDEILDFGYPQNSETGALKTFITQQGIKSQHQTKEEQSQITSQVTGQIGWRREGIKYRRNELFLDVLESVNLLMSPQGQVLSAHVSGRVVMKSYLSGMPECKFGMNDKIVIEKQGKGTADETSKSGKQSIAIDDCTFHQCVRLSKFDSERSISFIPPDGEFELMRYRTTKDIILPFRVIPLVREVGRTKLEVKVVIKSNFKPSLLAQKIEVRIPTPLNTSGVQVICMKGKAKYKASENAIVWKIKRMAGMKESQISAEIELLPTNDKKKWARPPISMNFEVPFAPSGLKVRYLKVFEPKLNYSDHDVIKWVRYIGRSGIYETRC
# UniProt Q16864, sequence (Q16864 whole entry, looked up): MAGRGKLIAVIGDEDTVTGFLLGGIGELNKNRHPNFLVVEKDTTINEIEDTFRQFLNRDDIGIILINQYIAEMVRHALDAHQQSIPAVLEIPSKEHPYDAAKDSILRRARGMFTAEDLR
Target,log2 fold change [1],log2 fold change [2],log2 fold change [3],log2 fold change [4],log2 fold change [5]
ABCA3 (UniProt Q99758),0.239 (inactive),0.002 (inactive),-0.05 (inactive),0.02 (inactive),-0.035 (inactive)
ACSL5 isoform 3 (UniProt Q9ULC5),-0.024 (inactive),0.043 (inactive),0.101 (inactive),0.057 (inactive),-0.178 (inactive)
ATR (UniProt Q13535),-0.045 (inactive),0.025 (inactive),0.107 (inactive),-0.022 (inactive),-0.079 (inactive)
BECN1 (UniProt Q14457),-0.071 (inactive),0.061 (inactive),-0.017 (inactive),0.021 (inactive),0.05 (inactive)
ATAD1 (UniProt Q8NBU5),0.016 (inactive),0.055 (inactive),0.063 (inactive),-0.027 (inactive),-0.02 (inactive)
ARPP19 (UniProt P56211),0.003 (inactive),0.021 (inactive),-0.076 (inactive),0.031 (inactive),-0.007 (inactive)
AP2M1 (UniProt Q96CW1),-0.005 (inactive),0.03 (inactive),-0.013 (inactive),0.006 (inactive),0.009 (inactive)
ACOX3 (UniProt O15254),0.015 (inactive),0.238 (inactive),-0.185 (inactive),0.131 (inactive),0.077 (inactive)
ARFGAP1 (UniProt Q8N6T3),0.033 (inactive),0.077 (inactive),0.074 (inactive),-0.064 (inactive),-0.034 (inactive)
AKAP8 (UniProt O43823),0.012 (inactive),-0.03 (inactive),0.105 (inactive),-0.018 (inactive),0.347 (active)
BPHL (UniProt Q86WA6),-0.015 (inactive),0.052 (inactive),0.075 (inactive),0.136 (inactive),-0.065 (inactive)
B4GALT1 (UniProt P15291),0.034 (inactive),0.057 (inactive),-0.065 (inactive),-0.022 (inactive),-0.042 (inactive)
AP2M1 (UniProt C9JTK4),-0.113 (inactive),0.083 (inactive),0.131 (inactive),0.136 (inactive),-0.076 (inactive)
ALKBH4 (UniProt Q9NXW9),0.023 (inactive),-0.063 (inactive),-0.078 (inactive),0.079 (inactive),-0.033 (inactive)
BAIAP2 (UniProt Q9UQB8),-0.019 (inactive),0.071 (inactive),0.072 (inactive),0.014 (inactive),0.002 (inactive)
ATP11A (UniProt P98196),0.001 (inactive),-0.003 (inactive),0.085 (inactive),-0.034 (inactive),0.062 (inactive)
ACSL3 (UniProt O95573),-0.05 (inactive),0.068 (inactive),0.028 (inactive),-0.014 (inactive),-0.036 (inactive)
ATP13A2 (UniProt Q9NQ11),0.031 (inactive),-0.075 (inactive),0.007 (inactive),-0.062 (inactive),0.092 (inactive)
BUB1B isoform 3 (UniProt O60566),-0.077 (inactive),-0.004 (inactive),0.1 (inactive),0.01 (inactive),-0.002 (inactive)
BMP2K (UniProt Q9NSY1),0.015 (inactive),0 (inactive),-0.018 (inactive),0.035 (inactive),-0.001 (inactive)
ATP7B (UniProt P35670),0 (inactive),0.094 (inactive),0.014 (inactive),0.022 (inactive),0.076 (inactive)
ACSM3 (UniProt Q53FZ2),-0.046 (inactive),-0.051 (inactive),0.091 (inactive),-0.03 (inactive),-0.029 (inactive)
ABHD16A (UniProt O95870),-0.005 (inactive),0.011 (inactive),0.026 (inactive),0.066 (inactive),-0.088 (inactive)
BZW2 (UniProt Q9Y6E2),-0.069 (inactive),0.042 (inactive),0.025 (inactive),-0.033 (inactive),-0.014 (inactive)
AK6 (UniProt Q9Y3D8),-0.043 (inactive),0.042 (inactive),0.2 (inactive),-0.014 (inactive),-0.008 (inactive)
ATP1A1 (UniProt P05023),0.009 (inactive),0.051 (inactive),-0.045 (inactive),0 (inactive),-0.01 (inactive)
ARMC10 (UniProt Q8N2F6),0.035 (inactive),-0.017 (inactive),-0.006 (inactive),0.012 (inactive),-0.009 (inactive)

Target,log2 fold change [1],log2 fold change [2],log2 fold change [3],log2 fold change [4],log2 fold change [5]
AGPS (UniProt O00116),-0.046 (inactive),0.081 (inactive),0.079 (inactive),-0.031 (inactive),-0.051 (inactive)
ATP9B (UniProt O43861),-0.092 (inactive),-0.001 (inactive),0.055 (inactive),-0.048 (inactive),0.071 (inactive)
ATOX1 (UniProt O00244),0.033 (inactive),0.124 (inactive),0.101 (inactive),-0.153 (inactive),0.008 (inactive)
ATXN3 isoform 1 (UniProt P54252),-0.012 (inactive),0.001 (inactive),0.118 (inactive),-0.068 (inactive),0 (inactive)
ATRN (UniProt O75882),-0.011 (inactive),-0.031 (inactive),0.027 (inactive),-0.055 (inactive),0.006 (inactive)
ANP32E (UniProt Q9BTT0),-0.092 (inactive),-0.037 (inactive),0.14 (inactive),-0.012 (inactive),0.075 (inactive)
ATP6V0A2 (UniProt Q9Y487),0.018 (inactive),-0.044 (inactive),-0.007 (inactive),-0.059 (inactive),-0.014 (inactive)
ASS1 (UniProt P00966),-0.099 (inactive),-0.036 (inactive),0.032 (inactive),-0.141 (inactive),-0.146 (inactive)
AP2A1 (UniProt O95782),-0.001 (inactive),-0.021 (inactive),-0.028 (inactive),0.047 (inactive),-0.005 (inactive)
AARSD1 isoform 3 (UniProt Q9BTE6),-0.053 (inactive),-0.068 (inactive),0.039 (inactive),0.047 (inactive),0.023 (inactive)
ATP6V1F isoform 2 (UniProt Q16864),0.015 (inactive),-0.144 (inactive),-0.138 (inactive),-0.126 (inactive),0.02 (inactive)
AIFM2 (UniProt Q9BRQ8),0.036 (inactive),0.047 (inactive),0.026 (inactive),0.045 (inactive),0 (inactive)
ATAD3A isoform 2 (UniProt Q9NVI7),-0.019 (inactive),-0.037 (inactive),-0.052 (inactive),0.08 (inactive),0.054 (inactive)
ARMC8 (UniProt Q8IUR7),0.05 (inactive),-0.005 (inactive),0 (inactive),0.021 (inactive),0.011 (inactive)
ABCC5 (UniProt O15440),-0.034 (inactive),0.082 (inactive),-0.02 (inactive),-0.001 (inactive),-0.025 (inactive)
ACAP2 (UniProt Q15057),-0.009 (inactive),-0.001 (inactive),0.132 (inactive),0.01 (inactive),0.011 (inactive)
ATP23 (UniProt Q9Y6H3),-0.023 (inactive),-0.031 (inactive),-0.009 (inactive),-0.052 (inactive),-0.053 (inactive)
BTBD6 (UniProt Q96KE9),0.12 (inactive),0.073 (inactive),0.04 (inactive),-0.117 (inactive),-0.099 (inactive)
AGPAT1 (UniProt Q99943),-0.006 (inactive),0.075 (inactive),0.103 (inactive),-0.032 (inactive),0.023 (inactive)
BAP1 (UniProt Q92560),-0.226 (inactive),-0.123 (inactive),-0.156 (inactive),0.066 (inactive),-0.037 (inactive)
ADRM1 (UniProt Q16186),0.007 (inactive),-0.062 (inactive),-0.001 (inactive),-0.019 (inactive),-0.01 (inactive)
ABHD11 (UniProt Q8NFV4),-0.008 (inactive),0.127 (inactive),0.136 (inactive),-0.12 (inactive),-0.037 (inactive)
ATP1B3 (UniProt P54709),0.012 (inactive),0.042 (inactive),0.001 (inactive),0.002 (inactive),0.006 (inactive)
BLVRB (UniProt P30043),-0.029 (inactive),0.027 (inactive),-0.01 (inactive),-0.006 (inactive),0.013 (inactive)
AMFR (UniProt Q9UKV5),-0.043 (inactive),-0.004 (inactive),0.023 (inactive),0.024 (inactive),-0.046 (inactive)
ACAD9 (UniProt Q9H845),0.012 (inactive),0.028 (inactive),0.031 (inactive),0.022 (inactive),0.009 (inactive)
